In the supplement of paper PMC10849652:
About 7,900 targets were measured; listed, in parts, are those with a hit and a random draw of the rest. About 0.6% of all pairs of compound and target were hits.

Columns and labels:
Test in all cases: log2 fold change, soluble protein after heating vs DMSO (PISA); higher = thermal stabilisation; K562 cells, 10 uM, 30 min; active = over 0.2 and 3.5 SD of the protein, either way, in both replicates (recomputed)
[1] = compound: CS(=O)(=O)c1ccc(-c2cnc(N)c(C(=O)Nc3ccccc3)n2)cc1
In short: (§1)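 Thermal stability values are relative to control samples and come from duplicates. They are expressed as log2 fold changes. For measurement, K562 cells (2×10^6 cells/mL) received 10 μM compound for 30 min, and aliquots were heated for 3 min over 48°C-58°C, pooled, and extracted at 4°C in PBS with 0.5% NP-40. Soluble protein, the supernatant after 21,000xg for 90 min, was quantified by TMTpro 16plex LC-MS/MS with equalised channel sums.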

crizotinib = compound: C[C@@H](Oc1cc(-c2cnn(C3CCNCC3)c2)cnc1N)c1c(Cl)ccc(F)c1Cl [crizotinib]
In short: as §1

[2] = compound: C[C@@H]1COCCN1C2=NC(=NC(=C2)C3(CC3)S(=O)(=O)C)C4=C5C=CNC5=CC=C4
In short: as §1

[3] = compound: C[C@H](C1=CC=C(C=C1)C(=O)NC2=C3C=CNC3=NC=C2)N
In short: as §1

duvelisib = compound: C[C@H](Nc1ncnc2nc[nH]c12)c1cc2cccc(Cl)c2c(=O)n1-c1ccccc1 [duvelisib]
In short: as §1

gandotinib = compound: Cc1cc(Nc2cc(CN3CCOCC3)c3nc(C)c(Cc4ccc(Cl)cc4F)n3n2)n[nH]1 [gandotinib]
In short: as §1

tozasertib = compound: Cc1cc(Nc2cc(N3CCN(C)CC3)nc(Sc3ccc(NC(=O)C4CC4)cc3)n2)n[nH]1 [tozasertib]
In short: as §1

[4] = compound: Cc1cc(SCc2sc(-c3ccc(C(F)(F)F)cc3)nc2C)ccc1OCC(=O)O
In short: as §1

doramapimod = compound: Cc1ccc(-n2nc(C(C)(C)C)cc2NC(=O)Nc2ccc(OCCN3CCOCC3)c3ccccc23)cc1 [doramapimod]
In short: as §1

ispinesib = compound: Cc1ccc(C(=O)N(CCCN)[C@@H](c2nc3cc(Cl)ccc3c(=O)n2Cc2ccccc2)C(C)C)cc1 [ispinesib]
In short: as §1

bafetinib = compound: Cc1ccc(NC(=O)c2ccc(CN3CC[C@H](N(C)C)C3)c(C(F)(F)F)c2)cc1Nc1nccc(-c2cncnc2)n1 [bafetinib]
In short: as §1

[5] = compound: Cc1cccc(CC(=O)N2CCc3c2ccc(-c2cn(C)c4ncnc(N)c24)c3F)n1
In short: as §1

nilotinib = compound: Cc1cn(-c2cc(NC(=O)c3ccc(C)c(Nc4nccc(-c5cccnc5)n4)c3)cc(C(F)(F)F)c2)cn1 [nilotinib]
In short: as §1

[6] = compound: Cc1nc(Nc2n[nH]c3c2CN(C(=O)N[C@H](CN(C)C)c2ccccc2)C3(C)C)c2sccc2n1
In short: as §1

dasatinib = compound: Cc1nc(Nc2ncc(C(=O)Nc3c(C)cccc3Cl)s2)cc(N2CCN(CCO)CC2)n1 [dasatinib]
In short: as §1

[7] = compound: Cc1ncc(-c2ccnc(Nc3ccc(S(C)(=O)=O)cc3)n2)n1C(C)C
In short: as §1

[8] = compound: Cn1cc(-c2ccc3c(c2)CCN3C(=O)Cc2cccc(C(F)(F)F)c2)c2c(N)ncnc21
In short: as §1

[9] = compound: Cn1cc(-c2ccc3nnc(C(F)(F)c4ccc5ncccc5c4)n3n2)cn1
In short: as §1

tipifarnib = compound: Cn1cncc1[C@@](N)(c1ccc(Cl)cc1)c1ccc2c(c1)c(-c1cccc(Cl)c1)cc(=O)n2C [tipifarnib]
In short: as §1

mubritinib = compound: FC(F)(F)c1ccc(/C=C/c2nc(COc3ccc(CCCCn4ccnn4)cc3)co2)cc1 [mubritinib]
In short: as §1

Measured: log2 fold change

UBE2Q1 (UniProt Q7Z7E8)
Chain of UniProt Q7Z7E8 (Q7Z7E8 whole entry, looked up): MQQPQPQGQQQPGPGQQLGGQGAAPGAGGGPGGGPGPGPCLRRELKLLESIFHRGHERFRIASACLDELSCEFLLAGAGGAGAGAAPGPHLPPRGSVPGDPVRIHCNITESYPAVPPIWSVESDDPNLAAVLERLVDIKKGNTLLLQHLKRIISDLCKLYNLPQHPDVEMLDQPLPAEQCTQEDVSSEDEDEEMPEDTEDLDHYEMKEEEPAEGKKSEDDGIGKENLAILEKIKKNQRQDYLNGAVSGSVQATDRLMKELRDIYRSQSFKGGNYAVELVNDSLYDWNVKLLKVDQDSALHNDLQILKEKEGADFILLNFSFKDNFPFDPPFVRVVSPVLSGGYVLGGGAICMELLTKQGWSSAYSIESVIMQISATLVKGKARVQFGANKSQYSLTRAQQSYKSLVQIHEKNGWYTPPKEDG
inactive: [1] 0 | crizotinib -0.061 | [2] 0.092 | [3] 0.004 | duvelisib 0.003 | gandotinib -0.196 | tozasertib 0.036 | [4] 0.07 | doramapimod 0.029 | ispinesib -0.001 | bafetinib -0.029 | [5] 0.015 | nilotinib -0.134 | [6] -0.103 | dasatinib -0.101 | [7] -0.046 | [8] -0.012 | [9] 0.027 | tipifarnib -0.103 | mubritinib 0.006

UQCR10 (UniProt Q9UDW1)
Chain of UniProt Q9UDW1 (Q9UDW1 whole entry, looked up): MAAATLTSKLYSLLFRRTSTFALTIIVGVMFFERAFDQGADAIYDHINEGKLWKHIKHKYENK
inactive: [1] -0.036 | crizotinib 0.079 | [2] 0.071 | [3] -0.043 | duvelisib 0.089 | tozasertib 0.013 | [4] 0.013 | doramapimod -0.025 | ispinesib 0.095 | bafetinib -0.047 | [5] -0.011 | nilotinib -0.003 | [6] 0.02 | dasatinib -0.009 | [7] -0.059 | [8] 0.072 | [9] 0.084 | tipifarnib 0.007 | mubritinib -0.024
active: gandotinib -0.403

UXT isoform 2 (UniProt Q9UBK9)
Chain of UniProt Q9UBK9 (Q9UBK9 whole entry, looked up): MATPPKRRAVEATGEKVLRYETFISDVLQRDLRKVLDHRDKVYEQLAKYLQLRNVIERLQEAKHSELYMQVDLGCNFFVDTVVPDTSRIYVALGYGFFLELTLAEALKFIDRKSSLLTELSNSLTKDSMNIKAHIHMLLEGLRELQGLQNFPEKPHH
inactive: [1] 0.063 | crizotinib 0.056 | [2] 0.184 | [3] 0.006 | duvelisib 0.017 | gandotinib 0.255 | tozasertib 0.021 | [4] -0.034 | doramapimod 0.017 | ispinesib -0.035 | bafetinib 0.016 | [5] 0.036 | nilotinib 0.04 | [6] -0.068 | dasatinib -0.033 | [7] 0.001 | [8] 0.11 | [9] 0.026 | tipifarnib -0.144 | mubritinib 0.014

TSEN2 (UniProt Q8NCE0)
Chain of UniProt Q8NCE0 (Q8NCE0 whole entry, looked up): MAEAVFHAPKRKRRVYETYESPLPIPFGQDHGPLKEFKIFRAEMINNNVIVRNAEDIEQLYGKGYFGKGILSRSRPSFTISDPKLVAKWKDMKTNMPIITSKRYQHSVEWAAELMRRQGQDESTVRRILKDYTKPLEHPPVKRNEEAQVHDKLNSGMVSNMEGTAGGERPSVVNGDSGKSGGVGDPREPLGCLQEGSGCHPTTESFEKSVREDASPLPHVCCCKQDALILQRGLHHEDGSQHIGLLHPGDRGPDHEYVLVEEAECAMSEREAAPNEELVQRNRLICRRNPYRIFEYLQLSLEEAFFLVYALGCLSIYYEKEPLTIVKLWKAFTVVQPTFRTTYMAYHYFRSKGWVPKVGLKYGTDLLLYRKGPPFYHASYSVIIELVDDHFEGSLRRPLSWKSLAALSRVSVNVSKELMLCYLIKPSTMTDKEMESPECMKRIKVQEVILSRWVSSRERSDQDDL
inactive: [1] -0.198 | crizotinib 0.052 | [2] 0.014 | [3] 0 | duvelisib 0.049 | gandotinib -0.127 | tozasertib -0.048 | [4] 0.056 | doramapimod -0.057 | ispinesib -0.074 | bafetinib 0.008 | [5] 0.032 | nilotinib -0.05 | [6] -0.112 | dasatinib -0.132 | [7] -0.034 | [8] 0.05 | [9] -0.013 | tipifarnib -0.005 | mubritinib -0.16

USP34 (UniProt Q70CQ2)
inactive: [1] -0.049 | crizotinib -0.142 | [2] 0.046 | [3] 0.051 | duvelisib 0.078 | gandotinib -0.131 | tozasertib 0.061 | [4] 0.118 | doramapimod -0.006 | ispinesib -0.007 | bafetinib -0.004 | [5] -0.002 | nilotinib -0.054 | [6] 0.034 | dasatinib -0.141 | [7] -0.223 | [8] -0.012 | [9] 0.033 | tipifarnib -0.134 | mubritinib -0.049

VPS11 (UniProt Q9H270)
Chain of UniProt Q9H270 (Q9H270 whole entry, looked up): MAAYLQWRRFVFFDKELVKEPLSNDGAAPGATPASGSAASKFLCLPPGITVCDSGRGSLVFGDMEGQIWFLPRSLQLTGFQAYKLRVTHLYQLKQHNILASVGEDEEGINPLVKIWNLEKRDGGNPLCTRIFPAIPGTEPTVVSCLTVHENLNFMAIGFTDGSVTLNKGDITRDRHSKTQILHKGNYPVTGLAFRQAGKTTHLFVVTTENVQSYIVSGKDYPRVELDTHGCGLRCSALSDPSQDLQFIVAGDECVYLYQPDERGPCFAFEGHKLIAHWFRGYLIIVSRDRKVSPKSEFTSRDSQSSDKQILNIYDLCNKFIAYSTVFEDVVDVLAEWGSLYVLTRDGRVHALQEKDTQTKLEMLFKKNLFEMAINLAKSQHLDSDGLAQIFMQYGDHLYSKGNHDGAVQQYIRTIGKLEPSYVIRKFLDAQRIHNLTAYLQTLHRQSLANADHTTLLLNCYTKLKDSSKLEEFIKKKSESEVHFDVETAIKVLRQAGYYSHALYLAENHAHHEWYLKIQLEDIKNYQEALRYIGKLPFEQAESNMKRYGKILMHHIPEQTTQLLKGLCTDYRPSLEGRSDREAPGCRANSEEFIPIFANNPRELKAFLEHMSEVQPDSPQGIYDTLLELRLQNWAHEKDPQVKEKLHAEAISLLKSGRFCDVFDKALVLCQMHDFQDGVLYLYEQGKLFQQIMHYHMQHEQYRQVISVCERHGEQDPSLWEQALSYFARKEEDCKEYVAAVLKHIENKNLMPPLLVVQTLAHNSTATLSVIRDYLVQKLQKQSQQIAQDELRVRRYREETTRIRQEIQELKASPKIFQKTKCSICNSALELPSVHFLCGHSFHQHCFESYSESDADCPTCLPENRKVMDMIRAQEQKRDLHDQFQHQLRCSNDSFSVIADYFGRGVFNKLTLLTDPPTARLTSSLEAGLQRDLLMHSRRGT
inactive: [1] 0.009 | [2] -0.039 | [3] 0.054 | duvelisib -0.016 | gandotinib -0.111 | tozasertib 0.034 | [4] 0.095 | doramapimod -0.029 | ispinesib -0.226 | bafetinib -0.033 | [5] 0.006 | nilotinib -0.048 | [6] -0.006 | dasatinib -0.154 | [7] 0.005 | [8] -0.016 | [9] -0.004 | tipifarnib -0.093 | mubritinib 0.027
active: crizotinib -0.373

U2AF1 isoform 2 (UniProt Q01081)
Chain of UniProt Q01081 (Q01081 whole entry, looked up): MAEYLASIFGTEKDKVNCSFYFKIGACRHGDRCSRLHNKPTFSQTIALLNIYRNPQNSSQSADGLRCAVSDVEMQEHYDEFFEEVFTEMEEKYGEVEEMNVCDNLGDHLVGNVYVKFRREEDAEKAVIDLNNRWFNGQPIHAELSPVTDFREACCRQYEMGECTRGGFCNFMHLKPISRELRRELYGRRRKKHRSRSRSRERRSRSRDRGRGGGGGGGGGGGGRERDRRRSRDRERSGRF
inactive: [1] -0.046 | crizotinib 0.067 | [2] 0.03 | [3] -0.134 | duvelisib 0.044 | gandotinib -0.005 | tozasertib 0.05 | [4] 0.114 | doramapimod -0.143 | ispinesib 0 | bafetinib 0.037 | [5] -0.06 | nilotinib -0.017 | dasatinib -0.056 | [7] 0.058 | [8] 0.01 | [9] -0.06 | tipifarnib 0.034 | mubritinib -0.099
active: [6] -1.31

TRAPPC8 (UniProt Q9Y2L5)
Chain of UniProt Q9Y2L5 (Q9Y2L5 whole entry, looked up): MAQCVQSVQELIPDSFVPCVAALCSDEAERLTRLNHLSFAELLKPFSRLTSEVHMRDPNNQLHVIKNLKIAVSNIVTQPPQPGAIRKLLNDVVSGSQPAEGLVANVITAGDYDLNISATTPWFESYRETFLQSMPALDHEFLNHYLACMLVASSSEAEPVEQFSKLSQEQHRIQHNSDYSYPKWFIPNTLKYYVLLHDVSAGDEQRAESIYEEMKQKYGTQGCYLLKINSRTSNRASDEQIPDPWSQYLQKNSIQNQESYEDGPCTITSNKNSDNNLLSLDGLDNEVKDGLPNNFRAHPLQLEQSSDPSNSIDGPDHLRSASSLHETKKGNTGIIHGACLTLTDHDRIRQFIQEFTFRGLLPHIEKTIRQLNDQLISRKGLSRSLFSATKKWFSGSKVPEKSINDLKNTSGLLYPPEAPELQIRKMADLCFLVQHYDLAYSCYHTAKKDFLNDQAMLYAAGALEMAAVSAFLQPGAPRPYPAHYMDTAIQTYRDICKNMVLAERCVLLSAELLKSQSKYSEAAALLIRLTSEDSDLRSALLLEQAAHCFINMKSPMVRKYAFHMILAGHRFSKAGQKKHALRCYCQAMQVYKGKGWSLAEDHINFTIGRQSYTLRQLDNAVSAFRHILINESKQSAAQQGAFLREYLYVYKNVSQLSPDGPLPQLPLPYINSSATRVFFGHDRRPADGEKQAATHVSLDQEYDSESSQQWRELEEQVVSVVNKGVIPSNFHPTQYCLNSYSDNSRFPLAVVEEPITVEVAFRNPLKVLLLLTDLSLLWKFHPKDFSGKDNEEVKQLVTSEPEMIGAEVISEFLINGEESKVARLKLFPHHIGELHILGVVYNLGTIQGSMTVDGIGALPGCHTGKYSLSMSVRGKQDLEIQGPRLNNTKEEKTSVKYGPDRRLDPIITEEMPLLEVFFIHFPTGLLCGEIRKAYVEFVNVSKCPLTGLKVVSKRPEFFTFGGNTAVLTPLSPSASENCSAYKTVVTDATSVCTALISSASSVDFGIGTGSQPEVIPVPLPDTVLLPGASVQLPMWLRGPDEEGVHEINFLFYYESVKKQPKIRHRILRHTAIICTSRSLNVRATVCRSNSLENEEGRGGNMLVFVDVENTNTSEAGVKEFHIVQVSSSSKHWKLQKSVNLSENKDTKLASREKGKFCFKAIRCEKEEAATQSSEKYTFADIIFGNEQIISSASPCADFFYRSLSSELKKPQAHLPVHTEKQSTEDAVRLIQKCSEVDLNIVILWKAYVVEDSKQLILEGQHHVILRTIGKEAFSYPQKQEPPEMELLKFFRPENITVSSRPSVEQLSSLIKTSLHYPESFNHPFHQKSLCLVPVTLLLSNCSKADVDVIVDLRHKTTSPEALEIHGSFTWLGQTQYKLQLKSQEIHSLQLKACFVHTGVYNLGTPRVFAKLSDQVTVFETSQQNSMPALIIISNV
inactive: [1] 0.036 | crizotinib -0.033 | [2] -0.008 | [3] 0.032 | duvelisib 0.002 | gandotinib -0.056 | tozasertib 0.015 | [4] 0.117 | doramapimod -0.012 | ispinesib -0.138 | bafetinib -0.037 | [5] 0.044 | nilotinib -0.055 | [6] -0.04 | dasatinib -0.133 | [7] 0.059 | [8] 0 | [9] 0.004 | tipifarnib -0.013 | mubritinib 0.045

TPR (UniProt P12270)
inactive: [1] -0.03 | [2] 0.013 | [3] -0.083 | duvelisib 0.017 | gandotinib 0.008 | [4] -0.027 | doramapimod 0.037 | ispinesib 0.223 | bafetinib -0.011 | [5] -0.004 | nilotinib 0.056 | [6] 0.04 | dasatinib 0.158 | [7] 0.047 | [8] -0.184 | [9] -0.017 | tipifarnib 0.002 | mubritinib 0.089
active: crizotinib 0.297 | tozasertib 0.349

UGGT1 (UniProt Q9NYU2)
inactive: [1] 0.013 | crizotinib 0 | [2] 0.012 | [3] 0.009 | duvelisib -0.005 | gandotinib 0.005 | tozasertib 0.008 | [4] 0.016 | doramapimod 0.017 | ispinesib 0.012 | bafetinib -0.005 | [5] -0.007 | nilotinib -0.015 | [6] 0.016 | dasatinib -0.007 | [7] -0.036 | [8] -0.017 | [9] -0.001 | tipifarnib -0.026 | mubritinib -0.043

VRK2 (UniProt Q86Y07)
Chain of UniProt Q86Y07 (Q86Y07 whole entry, looked up): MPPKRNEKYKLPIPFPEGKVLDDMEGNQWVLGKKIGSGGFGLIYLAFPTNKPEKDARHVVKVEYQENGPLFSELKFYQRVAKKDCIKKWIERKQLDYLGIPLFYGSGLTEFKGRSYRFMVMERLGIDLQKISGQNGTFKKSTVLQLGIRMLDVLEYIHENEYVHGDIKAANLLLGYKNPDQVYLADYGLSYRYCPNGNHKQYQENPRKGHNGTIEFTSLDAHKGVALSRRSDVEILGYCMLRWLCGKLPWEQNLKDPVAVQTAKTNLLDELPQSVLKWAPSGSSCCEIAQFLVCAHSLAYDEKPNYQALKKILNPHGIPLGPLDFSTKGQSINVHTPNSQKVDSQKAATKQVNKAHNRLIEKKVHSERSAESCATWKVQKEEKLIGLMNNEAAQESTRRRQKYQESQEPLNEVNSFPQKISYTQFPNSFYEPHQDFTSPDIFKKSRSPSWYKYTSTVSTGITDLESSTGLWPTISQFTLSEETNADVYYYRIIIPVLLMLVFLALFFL
active: [3] 0.472 | [6] 0.414
inactive: [1] 0.048 | crizotinib -0.16 | [2] 0.015 | duvelisib -0.01 | gandotinib -0.08 | tozasertib -0.057 | [4] 0.012 | doramapimod 0.026 | ispinesib -0.115 | bafetinib 0.033 | [5] 0.081 | nilotinib -0.062 | dasatinib 0.011 | [7] 0.033 | [8] 0.129 | [9] -0.066 | tipifarnib -0.057 | mubritinib 0.006

TUBAL3 (UniProt A6NHL2)
Chain of UniProt A6NHL2 (A6NHL2 whole entry, looked up): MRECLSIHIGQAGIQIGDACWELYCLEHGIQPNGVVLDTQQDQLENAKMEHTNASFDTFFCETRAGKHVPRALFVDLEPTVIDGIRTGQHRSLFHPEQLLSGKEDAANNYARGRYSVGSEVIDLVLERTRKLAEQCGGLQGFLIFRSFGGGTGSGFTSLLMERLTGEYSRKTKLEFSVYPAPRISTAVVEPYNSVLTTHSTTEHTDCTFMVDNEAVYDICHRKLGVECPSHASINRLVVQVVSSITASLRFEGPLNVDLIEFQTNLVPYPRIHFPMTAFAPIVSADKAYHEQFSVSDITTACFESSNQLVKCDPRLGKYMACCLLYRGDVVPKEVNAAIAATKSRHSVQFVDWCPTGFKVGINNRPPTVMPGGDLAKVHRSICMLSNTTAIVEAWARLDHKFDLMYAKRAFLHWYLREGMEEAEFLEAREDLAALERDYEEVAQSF
inactive: [1] -0.097 | crizotinib -0.128 | [2] 0.161 | [3] 0.02 | duvelisib 0.009 | gandotinib -0.165 | tozasertib 0 | [4] -0.02 | doramapimod 0.113 | ispinesib -0.108 | bafetinib 0.167 | [5] 0.049 | nilotinib -0.144 | [6] 0.027 | dasatinib 0.051 | [7] -0.029 | [8] 0.005 | [9] -0.095 | tipifarnib -0.097 | mubritinib -0.01
